Experimental data: the supplement of paper PMC11732987, “Enantioselective OTUD7B fragment discovery through chemoproteomics screening and high-throughput optimisation” (Communications Chemistry, 2025)

Experiments:
Assay in all cases: log2 ratio of Biotin-Ahx-Ub-VS probe labelling (fragment/DMSO); higher = less target engagement (more negative = stronger competition), active = hit call of the paper (q ≤ 0.05, log2 ratio ≤ -1)
Details in all cases: compound concentration: 200 uM; treatment time: 3 h
USP9X = USP9X (UniProt Q93008)
Sequence of USP9X (Q93008 whole entry, the tested form may be a part): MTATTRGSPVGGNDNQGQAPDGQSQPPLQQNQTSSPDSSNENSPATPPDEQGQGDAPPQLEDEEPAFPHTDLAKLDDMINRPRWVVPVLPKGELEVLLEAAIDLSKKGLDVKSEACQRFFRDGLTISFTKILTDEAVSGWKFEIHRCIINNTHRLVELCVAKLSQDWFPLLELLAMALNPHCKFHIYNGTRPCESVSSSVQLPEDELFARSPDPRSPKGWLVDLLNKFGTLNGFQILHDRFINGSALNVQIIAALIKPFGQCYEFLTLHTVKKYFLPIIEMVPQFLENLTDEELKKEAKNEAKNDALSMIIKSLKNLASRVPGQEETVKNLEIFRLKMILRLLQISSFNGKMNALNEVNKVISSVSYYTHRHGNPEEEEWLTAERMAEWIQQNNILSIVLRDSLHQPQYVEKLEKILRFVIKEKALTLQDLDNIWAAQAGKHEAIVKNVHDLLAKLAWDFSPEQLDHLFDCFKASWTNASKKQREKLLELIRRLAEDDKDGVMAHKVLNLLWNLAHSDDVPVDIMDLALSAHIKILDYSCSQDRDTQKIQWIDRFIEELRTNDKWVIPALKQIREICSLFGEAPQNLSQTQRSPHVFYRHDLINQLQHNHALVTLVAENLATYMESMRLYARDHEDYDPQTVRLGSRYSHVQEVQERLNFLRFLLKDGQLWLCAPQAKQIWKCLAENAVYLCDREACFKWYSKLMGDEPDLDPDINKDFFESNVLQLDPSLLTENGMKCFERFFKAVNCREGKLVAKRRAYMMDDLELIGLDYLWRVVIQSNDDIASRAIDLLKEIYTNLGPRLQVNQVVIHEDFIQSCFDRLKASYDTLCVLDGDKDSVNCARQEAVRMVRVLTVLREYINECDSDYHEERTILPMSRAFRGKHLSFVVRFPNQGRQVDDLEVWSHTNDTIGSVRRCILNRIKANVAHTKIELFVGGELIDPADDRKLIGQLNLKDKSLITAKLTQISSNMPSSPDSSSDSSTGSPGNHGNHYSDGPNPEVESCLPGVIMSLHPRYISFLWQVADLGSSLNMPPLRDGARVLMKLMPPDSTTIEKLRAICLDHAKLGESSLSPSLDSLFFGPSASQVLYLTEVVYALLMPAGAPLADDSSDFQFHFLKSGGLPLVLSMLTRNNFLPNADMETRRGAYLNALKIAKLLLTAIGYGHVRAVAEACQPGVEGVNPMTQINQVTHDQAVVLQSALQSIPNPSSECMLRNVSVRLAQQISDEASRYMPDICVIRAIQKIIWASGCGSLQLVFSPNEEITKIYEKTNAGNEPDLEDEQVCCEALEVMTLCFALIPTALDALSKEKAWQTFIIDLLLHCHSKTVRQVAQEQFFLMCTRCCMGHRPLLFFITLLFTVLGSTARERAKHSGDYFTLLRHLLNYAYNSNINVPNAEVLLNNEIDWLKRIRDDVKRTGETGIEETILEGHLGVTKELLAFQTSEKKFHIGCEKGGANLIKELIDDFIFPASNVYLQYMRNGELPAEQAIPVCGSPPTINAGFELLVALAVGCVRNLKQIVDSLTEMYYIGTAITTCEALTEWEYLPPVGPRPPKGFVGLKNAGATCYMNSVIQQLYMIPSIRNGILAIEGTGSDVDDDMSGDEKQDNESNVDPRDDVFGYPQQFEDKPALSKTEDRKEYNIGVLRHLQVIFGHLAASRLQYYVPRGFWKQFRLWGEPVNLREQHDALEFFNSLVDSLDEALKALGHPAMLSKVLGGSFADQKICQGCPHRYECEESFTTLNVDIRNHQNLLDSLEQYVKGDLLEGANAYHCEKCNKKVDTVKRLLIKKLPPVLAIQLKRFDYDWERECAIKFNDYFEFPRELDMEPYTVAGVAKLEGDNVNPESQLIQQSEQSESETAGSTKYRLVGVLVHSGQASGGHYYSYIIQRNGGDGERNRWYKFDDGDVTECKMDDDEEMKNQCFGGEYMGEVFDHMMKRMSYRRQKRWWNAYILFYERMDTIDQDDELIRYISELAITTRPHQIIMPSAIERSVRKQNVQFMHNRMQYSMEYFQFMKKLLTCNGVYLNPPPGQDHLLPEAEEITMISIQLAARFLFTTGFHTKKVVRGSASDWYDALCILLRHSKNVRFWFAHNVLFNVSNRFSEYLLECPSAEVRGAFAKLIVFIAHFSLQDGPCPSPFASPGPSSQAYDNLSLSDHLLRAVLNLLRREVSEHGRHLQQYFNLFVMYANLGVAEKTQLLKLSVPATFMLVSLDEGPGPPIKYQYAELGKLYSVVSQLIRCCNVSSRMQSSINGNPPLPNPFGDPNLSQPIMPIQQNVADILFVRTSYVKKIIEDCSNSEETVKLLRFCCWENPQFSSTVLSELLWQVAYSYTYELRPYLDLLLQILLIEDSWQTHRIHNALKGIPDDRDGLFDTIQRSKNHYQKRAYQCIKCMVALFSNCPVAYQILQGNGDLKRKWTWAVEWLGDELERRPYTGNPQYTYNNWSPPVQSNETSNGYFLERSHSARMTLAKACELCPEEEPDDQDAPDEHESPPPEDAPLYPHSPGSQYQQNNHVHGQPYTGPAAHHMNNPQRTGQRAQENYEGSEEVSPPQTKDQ
Outline: (§1)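 HEK293T lysate in Tris/CHAPS/IGEPAL buffer with protease inhibitors (495 µg per sample) was given fragment at 200 µM or vehicle for 3 h, in triplicate. It then received Biotin-Ahx-Ub-VS at 0.5 µM final for 1 h. Labelled DUBs were NeutrAvidin-enriched, digested with LysC and trypsin, and run by diaPASEF LC-MS/MS. Values are average log2 fragment/vehicle ratios by unpaired t-test on global-median-normalised Spectronaut quantities of proteins with ≥2 unique peptides.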

UniProt O00487 = target: UniProt O00487
Sequence of UniProt O00487 (O00487 whole entry): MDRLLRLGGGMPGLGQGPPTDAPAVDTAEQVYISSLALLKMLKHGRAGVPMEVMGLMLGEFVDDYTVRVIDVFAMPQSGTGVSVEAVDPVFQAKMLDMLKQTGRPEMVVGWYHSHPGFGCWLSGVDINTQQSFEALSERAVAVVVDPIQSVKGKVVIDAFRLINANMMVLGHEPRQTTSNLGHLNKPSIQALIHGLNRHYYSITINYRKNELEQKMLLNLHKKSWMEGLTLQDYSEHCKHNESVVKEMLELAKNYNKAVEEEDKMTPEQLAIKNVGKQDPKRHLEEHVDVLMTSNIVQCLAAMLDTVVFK
Outline: as §1

UniProt O00507 = target: UniProt O00507
Outline: as §1

UniProt P51784 = target: UniProt P51784
Sequence of UniProt P51784 (P51784 whole entry): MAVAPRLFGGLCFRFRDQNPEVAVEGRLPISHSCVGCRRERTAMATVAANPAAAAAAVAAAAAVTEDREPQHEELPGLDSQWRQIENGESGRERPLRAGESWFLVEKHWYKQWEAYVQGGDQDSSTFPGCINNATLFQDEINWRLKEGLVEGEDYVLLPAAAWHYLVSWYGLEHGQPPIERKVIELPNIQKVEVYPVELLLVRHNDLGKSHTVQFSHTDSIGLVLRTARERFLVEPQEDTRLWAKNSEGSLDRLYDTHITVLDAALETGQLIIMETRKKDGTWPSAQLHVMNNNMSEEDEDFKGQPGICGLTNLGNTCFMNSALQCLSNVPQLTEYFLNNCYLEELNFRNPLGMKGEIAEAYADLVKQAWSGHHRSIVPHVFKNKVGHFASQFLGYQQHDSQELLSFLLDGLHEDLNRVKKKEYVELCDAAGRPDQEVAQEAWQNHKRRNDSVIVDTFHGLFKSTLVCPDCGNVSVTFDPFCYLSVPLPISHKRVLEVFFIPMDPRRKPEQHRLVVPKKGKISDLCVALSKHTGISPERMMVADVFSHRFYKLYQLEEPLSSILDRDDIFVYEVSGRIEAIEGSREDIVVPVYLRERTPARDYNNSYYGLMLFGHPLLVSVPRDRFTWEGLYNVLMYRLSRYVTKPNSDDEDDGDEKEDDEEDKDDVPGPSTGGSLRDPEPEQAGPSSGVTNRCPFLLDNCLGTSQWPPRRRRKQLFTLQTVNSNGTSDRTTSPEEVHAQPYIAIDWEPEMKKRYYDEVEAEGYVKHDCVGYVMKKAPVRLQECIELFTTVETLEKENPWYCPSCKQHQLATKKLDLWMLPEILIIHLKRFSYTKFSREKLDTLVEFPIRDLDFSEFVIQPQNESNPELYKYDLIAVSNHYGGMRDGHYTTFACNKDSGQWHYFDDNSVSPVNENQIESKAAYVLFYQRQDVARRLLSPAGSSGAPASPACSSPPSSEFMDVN
Outline: as §1

UniProt Q5T2D3 = target: T1, UniProt Q5T2D3
T1 sequence (whole entry): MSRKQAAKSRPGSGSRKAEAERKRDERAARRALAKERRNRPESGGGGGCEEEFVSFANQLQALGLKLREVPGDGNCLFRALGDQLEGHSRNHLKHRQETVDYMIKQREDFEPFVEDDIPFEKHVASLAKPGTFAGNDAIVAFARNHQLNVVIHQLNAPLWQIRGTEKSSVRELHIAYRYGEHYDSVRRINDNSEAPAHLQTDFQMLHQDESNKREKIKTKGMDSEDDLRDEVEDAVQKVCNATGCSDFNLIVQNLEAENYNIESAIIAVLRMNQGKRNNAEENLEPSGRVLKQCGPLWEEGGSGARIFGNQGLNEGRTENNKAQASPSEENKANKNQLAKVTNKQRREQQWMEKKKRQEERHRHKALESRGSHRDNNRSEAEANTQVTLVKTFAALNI
Outline: as §1

UniProt Q8TE49 = target: T2, UniProt Q8TE49
T2 sequence (whole entry): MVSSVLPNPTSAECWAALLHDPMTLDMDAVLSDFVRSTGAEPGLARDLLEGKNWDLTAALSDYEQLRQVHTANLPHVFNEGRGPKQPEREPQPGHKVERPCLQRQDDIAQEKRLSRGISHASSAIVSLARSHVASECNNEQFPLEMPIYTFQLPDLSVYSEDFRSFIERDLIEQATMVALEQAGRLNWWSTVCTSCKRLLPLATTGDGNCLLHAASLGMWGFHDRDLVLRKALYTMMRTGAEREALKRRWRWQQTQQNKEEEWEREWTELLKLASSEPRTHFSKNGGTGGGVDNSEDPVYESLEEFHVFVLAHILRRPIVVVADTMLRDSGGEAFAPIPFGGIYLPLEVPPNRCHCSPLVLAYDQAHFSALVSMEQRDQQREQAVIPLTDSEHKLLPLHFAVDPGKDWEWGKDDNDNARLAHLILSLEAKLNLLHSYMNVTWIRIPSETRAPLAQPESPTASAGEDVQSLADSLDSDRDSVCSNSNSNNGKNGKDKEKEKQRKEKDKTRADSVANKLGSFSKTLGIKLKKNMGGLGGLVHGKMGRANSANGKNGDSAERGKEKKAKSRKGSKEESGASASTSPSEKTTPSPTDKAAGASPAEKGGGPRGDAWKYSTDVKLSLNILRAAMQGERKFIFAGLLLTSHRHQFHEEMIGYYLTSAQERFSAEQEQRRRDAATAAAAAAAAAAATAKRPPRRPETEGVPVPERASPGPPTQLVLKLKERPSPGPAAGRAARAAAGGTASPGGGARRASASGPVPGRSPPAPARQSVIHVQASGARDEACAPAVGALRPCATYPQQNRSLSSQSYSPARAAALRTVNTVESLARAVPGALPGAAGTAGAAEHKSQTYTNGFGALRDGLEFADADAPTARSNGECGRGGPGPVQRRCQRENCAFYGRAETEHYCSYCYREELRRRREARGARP
Outline: as §1

UniProt Q9P2H5 = target: T3, UniProt Q9P2H5
T3 sequence (whole entry): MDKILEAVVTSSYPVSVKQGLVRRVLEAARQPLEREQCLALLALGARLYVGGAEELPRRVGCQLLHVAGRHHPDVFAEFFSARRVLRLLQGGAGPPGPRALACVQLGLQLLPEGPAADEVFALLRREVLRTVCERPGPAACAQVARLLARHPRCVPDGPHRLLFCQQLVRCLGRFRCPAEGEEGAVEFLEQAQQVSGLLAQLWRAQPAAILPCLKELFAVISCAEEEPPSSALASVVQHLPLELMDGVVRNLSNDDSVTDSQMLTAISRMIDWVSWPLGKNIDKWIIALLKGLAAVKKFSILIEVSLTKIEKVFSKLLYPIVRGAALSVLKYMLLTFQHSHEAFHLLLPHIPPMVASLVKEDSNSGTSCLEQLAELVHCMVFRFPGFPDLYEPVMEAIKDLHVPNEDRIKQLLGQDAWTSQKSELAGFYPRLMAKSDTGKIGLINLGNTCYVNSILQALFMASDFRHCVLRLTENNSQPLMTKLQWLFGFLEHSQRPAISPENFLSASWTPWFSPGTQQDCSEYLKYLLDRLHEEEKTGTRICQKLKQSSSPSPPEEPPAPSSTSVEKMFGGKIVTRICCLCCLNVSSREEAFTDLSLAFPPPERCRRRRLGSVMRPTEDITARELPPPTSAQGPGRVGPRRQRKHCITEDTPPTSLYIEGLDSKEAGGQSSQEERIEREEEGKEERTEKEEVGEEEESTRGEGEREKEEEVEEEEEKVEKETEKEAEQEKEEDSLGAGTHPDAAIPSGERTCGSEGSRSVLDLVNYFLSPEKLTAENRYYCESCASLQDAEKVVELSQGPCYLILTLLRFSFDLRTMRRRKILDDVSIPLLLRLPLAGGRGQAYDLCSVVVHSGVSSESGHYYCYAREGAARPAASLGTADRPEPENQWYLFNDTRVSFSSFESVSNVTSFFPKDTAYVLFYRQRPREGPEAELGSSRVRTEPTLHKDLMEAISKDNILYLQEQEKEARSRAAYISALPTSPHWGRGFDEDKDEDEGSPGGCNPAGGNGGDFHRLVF
Outline: as §1

UniProt Q9UGI0 = target: T4, UniProt Q9UGI0
T4 sequence (whole entry): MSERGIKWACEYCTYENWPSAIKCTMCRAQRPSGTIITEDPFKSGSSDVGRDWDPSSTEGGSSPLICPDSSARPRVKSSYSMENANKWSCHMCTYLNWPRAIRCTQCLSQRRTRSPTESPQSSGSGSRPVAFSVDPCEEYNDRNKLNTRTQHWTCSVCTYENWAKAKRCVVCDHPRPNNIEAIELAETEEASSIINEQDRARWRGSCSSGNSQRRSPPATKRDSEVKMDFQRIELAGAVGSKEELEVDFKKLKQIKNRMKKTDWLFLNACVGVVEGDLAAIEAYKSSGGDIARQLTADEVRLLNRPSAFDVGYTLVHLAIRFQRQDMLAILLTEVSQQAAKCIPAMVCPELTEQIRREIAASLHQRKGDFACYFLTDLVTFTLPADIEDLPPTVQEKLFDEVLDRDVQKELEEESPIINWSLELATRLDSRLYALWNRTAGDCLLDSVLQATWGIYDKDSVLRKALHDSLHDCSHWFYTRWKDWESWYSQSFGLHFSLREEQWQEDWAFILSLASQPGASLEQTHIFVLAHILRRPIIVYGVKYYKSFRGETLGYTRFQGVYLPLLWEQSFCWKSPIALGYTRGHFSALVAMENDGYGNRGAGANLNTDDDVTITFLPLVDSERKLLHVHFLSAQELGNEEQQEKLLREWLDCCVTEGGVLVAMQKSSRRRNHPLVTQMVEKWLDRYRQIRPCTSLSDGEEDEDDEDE
Outline: as §1

YOD1 = target: T5, YOD1 (UniProt Q5VVQ6)
T5 sequence (whole entry): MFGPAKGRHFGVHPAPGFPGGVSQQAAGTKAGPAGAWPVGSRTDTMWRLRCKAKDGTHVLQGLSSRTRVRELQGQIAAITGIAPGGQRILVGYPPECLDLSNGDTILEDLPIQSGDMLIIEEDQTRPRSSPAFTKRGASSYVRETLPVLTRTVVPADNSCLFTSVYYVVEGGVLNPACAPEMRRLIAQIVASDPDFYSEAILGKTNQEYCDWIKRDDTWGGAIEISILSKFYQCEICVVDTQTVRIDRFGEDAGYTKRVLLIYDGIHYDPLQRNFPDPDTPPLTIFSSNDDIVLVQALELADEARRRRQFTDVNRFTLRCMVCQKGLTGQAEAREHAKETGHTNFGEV
Outline: as §1

Measured: log2 ratio of Biotin-Ahx-Ub-VS probe labelling

O=C(CCl)NCc1cccc(F)c1
inactive: USP9X 0.0745 | UniProt O00487 -0.0795 | UniProt O00507 0.176 | UniProt P51784 -0.104 | UniProt Q5T2D3 -0.0819 | UniProt Q8TE49 -0.349 | UniProt Q9P2H5 0.0328 | UniProt Q9UGI0 -0.684 | YOD1 -0.0324
